Test results as given in article PMC5540273 (PLoS ONE, 2017).

How the values were obtained:
Details in all cases: concentration: 1 μM, replicates: in singlicate; n = 1
ERK1 = system: T1, ERK1
T1 construct: gene MAPK3

ERK2 = system: T2, ERK2
T2 construct: gene MAPK1

ERK3 = system: T3, ERK3
T3 construct: gene MAPK6

ERK4 = system: T4, ERK4
T4 construct: gene MAPK4

ERK5 = system: T5, ERK5
T5 construct: gene MAPK7

ERK8 = system: T6, ERK8
T6 construct: gene MAPK15

ERN1 = system: ERN1
FAK = system: T7, FAK
T7 construct: gene PTK2

FER = system: FER
FES = system: FES
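Also: KINOMEscan kinase panel screen.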

SMILES | %Inh (ERK1) [%] | %Inh (ERK2) [%] | %Inh (ERK3) [%] | %Inh (ERK4) [%] | %Inh (ERK5) [%] | %Inh (ERK8) [%] | %Inh (ERN1) [%] | %Inh (FAK) [%] | %Inh (FER) [%] | %Inh (FES) [%]
COc1cc(Nc2nccc(N3CCC(NC(=O)c4cc5ccccc5s4)C3)n2)cc(OC)c1OC (stereo not shown) [GSK1379760] | 12 | 9 | 0 | 0 | 0 | 0 | 6 | 0 | 34 | 0
O=C(Nc1ccccc1F)NC1CCN(c2ccnc(Nc3ccc(F)cc3)n2)CC1 [GSK1379800] | 3 | 0 | 20 | 0 | 0 | 0 | 0 | 0 | 15 | 0
Clc1ccc(-c2nn3ncccc3c2-c2ccnc(Nc3ccc4c(c3)OCCO4)n2)cc1 [GW829116] | 0 | 12 | 3 | 0 | 0 | 1 | 0 | 0 | 0 | 0
COc1cccc(C(=O)Nc2cccc(Oc3ccc4nc(NC(=O)C5CC5)cn4n3)c2)c1 | 4 | 6 | 0 | 0 | 0 | 14 | 0 | 1 | 0 | 0
c1ccc(Oc2ccc(Nc3ccnc4cc(-c5ccc(CNCCN6CCOCC6)o5)ccc34)cc2)nc1 [GW567145] | 0 | 0 | 0 | 0 | 0 | 0 | 26 | 0 | 0 | 5
Cc1cccc(Nc2nc(N[C@H]3CCNC3)ncc2C(N)=O)c1.Cl [GSK2197149] | 1 | 0 | 65 | 25 | 0 | 12 | 7 | 0 | 69 | 0
COc1cccc(C2=C(Nc3ccc(Cl)c(C(=O)O)c3)C(=O)NC2=O)c1 [SB-390769] | 10 | 0 | 0 | 19 | 0 | 0 | 100 | 0 | 7 | 0
O=C(Nc1cccc(-c2nn3ncccc3c2-c2ccnc(Nc3ccccc3)n2)c1)c1c(F)cccc1F [GSK198271] | 0 | 6 | 0 | 20 | 4 | 0 | 32 | 0 | 45 | 6
Cc1cccc(NC(=O)Nc2ccc(Oc3ncnc4ccn(C)c34)cc2)c1 | 0 | 20 | 0 | 0 | 0 | 12 | 0 | 5 | 0 | 0
Cl.Cl.NCC(NC(=O)c1cc(-c2ccccc2)c(-c2ccnc3[nH]ccc23)s1)c1ccccc1 (stereo not shown) [GSK1321561] | 6 | 16 | 0 | 8 | 0 | 0 | 0 | 0 | 36 | 0
CSc1cccc2c(-c3ccncn3)c(-c3ccc(F)cc3)nn12 [GW514786] | 14 | 6 | 0 | 5 | 0 | 0 | 12 | 0 | 17 | 0
COc1ccc(Nc2nccc(NCCNC(=O)c3cc4ccccc4s3)n2)cc1 [GSK1379896] | 0 | 0 | 0 | 0 | 0 | 0 | 0 | 11 | 12 | 0
Nc1ncc(-c2cccnc2)c2scc(-c3ccc4c(c3)CCN4C(=O)Cc3ccccc3)c12 [GSK683281] | 0 | 11 | 4 | 21 | 0 | 0 | 35 | 0 | 33 | 0
COc1ccc(-c2coc3ccc(-c4nnc(SCc5ccc(OC)c(C(F)(F)F)c5)o4)cc23)cc1 | 8 | 24 | 0 | 3 | 2 | 2 | 44 | 10 | 0 | 4
FC(F)(F)c1ccc(/C=C/c2cncnc2Nc2ccc3[nH]c(Cc4ccccc4)nc3c2)cc1 [GW709199] | 0 | 0 | 0 | 9 | 12 | 21 | 0 | 21 | 0 | 38
COc1cccc(NC(=O)NC2CCN(c3ccnc(Nc4cc(OC)c(OC)c(OC)c4)n3)C2)c1 (stereo not shown) [GSK1379763] | 0 | 0 | 7 | 25 | 0 | 0 | 7 | 0 | 0 | 8
